# According to PubChem BioAssay (NCATS):
# Inconclusive results are not listed. Calls of active or inactive are those of the source. Unless noted, the call rests on the fitted dose curve; in most records, active means well fitted curve in the direction sought with a large enough effect; inconclusive means small, poorly fitted or top-dose-only effect, or another doubt; inactive means no such curve, though single readings can be large; an effect the other way counts as inactive or inconclusive.
# What was measured:
# [1] = target: Catechol O-methyltransferase (Homo sapiens) (UniProt P21964); assay: Confirmatory Screen for Target Class Profiling of Small Molecule Inhibitors of Methyltransferases (AID 1745852; calls by dose curve; on activity change, negative = inhibition: on the % scale 0 is the no-effect control and ±100 the full control effect); settings: MTase-Glo luminescence, SAH detection, recombinant enzyme; measured here: COMT max response; stronger effect = lower value
# [2] = target: Guanidinoacetate N-methyltransferase (Homo sapiens) (UniProt Q14353); assay: as above; settings: MTase-Glo luminescence, SAH detection, recombinant enzyme; activity change, negative = inhibition: at 57.3 µM (top of the series) unless noted; series mostly up to 57.3 µM
# [3] = target: Nicotinamide N-methyltransferase (Homo sapiens) (UniProt P40261); assay: as above; settings: MTase-Glo luminescence, SAH detection, recombinant enzyme; measured here: NNMT max response; stronger effect = lower value
# [4] = target: Phenylethanolamine N-methyltransferase (Homo sapiens) (UniProt P11086); assay: as above; settings: MTase-Glo luminescence, SAH detection, recombinant enzyme; measured here: PNMT max response; stronger effect = lower value
# [5] = target: Glutathione peroxidase 1 (Homo sapiens) (UniProt P07203); assay: Primary qHTS Assay for Inhibitors of Recombinant Selenoprotein Glutathione Peroxidase 1 (GPX1) (AID 1845191); settings: recombinant GPX1, GR-coupled NADPH fluorescence, 15 min; series mostly up to 48.8 µM; further: nearly all actives have a fitted effect of over 65% in size
# Method in brief: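 10 nM GPX1 + cpd, 30 min RT; start w/ 1 mM GSH, 0.5 mM cumene hydroperoxide, 0.5 mM NADPH, 100 nM GR, 0.01% BSA; buffer 50 mM Tris-HCl pH 7.5, 2 mM EDTA, 150 mM NaCl; Fl 340/450, 0 & 15 min.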
# [6] = NCATS anti-infectives library activity on HEK293 viability as a counter-qHTS vs the C. elegans viability qHTS (AID 1745854); settings: HEK293 viability counter-screen; series mostly up to 41.8 µM;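 further: HEK293 cells exposed to compounds for 24 hr before the viability read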
# Method in brief: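 HEK293 cells (1,500/well) exposed 24 hr at 37C to 1:5 titrations, up to 41.7 uM final; counter-screen to a C. elegans viability qHTS. Viability by CellTiter-Glo luminescence after 10 min at room temperature; digitonin as control.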
# Potency means the concentration at half of the fitted maximal effect.
# Sequence of Phenylethanolamine N-methyltransferase (Homo sapiens) (P11086 whole entry, looked up): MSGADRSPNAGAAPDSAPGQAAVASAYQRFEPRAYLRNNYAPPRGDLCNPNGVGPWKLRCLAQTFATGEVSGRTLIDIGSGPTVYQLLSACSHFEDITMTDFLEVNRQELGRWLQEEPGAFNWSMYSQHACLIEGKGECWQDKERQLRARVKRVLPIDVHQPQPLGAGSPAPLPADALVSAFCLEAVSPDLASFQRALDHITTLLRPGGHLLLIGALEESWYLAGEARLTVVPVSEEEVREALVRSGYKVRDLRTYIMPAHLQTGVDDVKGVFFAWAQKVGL
# Sequence of Glutathione peroxidase 1 (Homo sapiens) (P07203 whole entry, looked up): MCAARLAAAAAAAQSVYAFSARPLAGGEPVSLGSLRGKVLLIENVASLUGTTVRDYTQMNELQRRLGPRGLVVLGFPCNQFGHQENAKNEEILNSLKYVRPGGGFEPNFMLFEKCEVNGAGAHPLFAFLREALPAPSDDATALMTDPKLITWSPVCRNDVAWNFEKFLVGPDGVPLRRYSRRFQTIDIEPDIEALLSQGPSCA
# Sequence of Nicotinamide N-methyltransferase (Homo sapiens) (P40261 whole entry, looked up): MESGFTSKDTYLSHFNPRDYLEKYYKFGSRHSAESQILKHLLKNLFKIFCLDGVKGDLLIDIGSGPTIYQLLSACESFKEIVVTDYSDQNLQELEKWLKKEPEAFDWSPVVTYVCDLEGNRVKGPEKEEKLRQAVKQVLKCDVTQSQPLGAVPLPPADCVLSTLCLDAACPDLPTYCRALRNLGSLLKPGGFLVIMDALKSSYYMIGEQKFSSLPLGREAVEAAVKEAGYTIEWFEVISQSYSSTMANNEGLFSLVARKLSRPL
# Sequence of Catechol O-methyltransferase (Homo sapiens) (P21964 whole entry, looked up): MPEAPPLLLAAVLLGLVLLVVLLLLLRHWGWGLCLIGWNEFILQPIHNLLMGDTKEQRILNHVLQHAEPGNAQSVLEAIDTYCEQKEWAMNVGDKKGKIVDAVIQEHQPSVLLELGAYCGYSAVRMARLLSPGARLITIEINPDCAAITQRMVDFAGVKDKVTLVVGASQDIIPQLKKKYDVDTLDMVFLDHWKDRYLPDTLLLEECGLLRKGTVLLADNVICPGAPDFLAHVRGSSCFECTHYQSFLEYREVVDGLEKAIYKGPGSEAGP
compound,measurement,setting,value
O=C(NCCc1ccccc1)N1CCn2cccc2C1Cc1ccccc1 (stereo not drawn),activity,[1],0.987%
same,Potency,[2],inactive
same,activity,[3],-8.34%
same,activity,[4],-0.866%
COc1ccc(NC(=O)CCc2ccnc(N3CCCC3)c2)c(OC)c1,activity,[1],-5.64%
same,"activity change, negative = inhibition",[2],-3.43%
same,activity,[3],-4.13%
same,activity,[4],-2.38%
Cc1cc(C)c(NS(=O)(=O)c2ccc3c(c2)n(C)c(=O)n3C)c(C)c1,activity,[1],0.505%
same,"activity change, negative = inhibition",[2],0%
same,activity,[3],-39.4%
same,activity,[4],0.178%
CC(=O)Nc1ccc2c(c1)C1C=CCC1C(c1ccccc1F)N2 (stereo not drawn),activity,[1],-18.4%
same,Potency,[2],42.9 µM (active)
same,activity,[3],-12.1%
same,activity,[4],-27.7%
Nc1nc(NCc2ccc(Cl)cc2Cl)cc(C2CC(O)C2)n1 (stereo not drawn),activity,[1],1.79%
same,"activity change, negative = inhibition",[2],-2.38%
same,activity,[3],-23.3%
same,activity,[4],-0.704%
COc1cccc(Nc2cc3c(cn2)CN(Cc2cccnc2)CCN3)c1,activity,[1],1.92%
same,"activity change, negative = inhibition",[2],2.65% [at 85.7 µM]
same,activity,[3],-7.33%
same,activity,[4],-8.41%
COc1ccc(OC)c(NC(=O)c2sc(=S)n3c2[nH]c(=O)c2ccc(Cl)cc23)c1,activity,[1],-83.1%
same,Potency,[2],24.1 µM (active)
same,activity,[3],-72.9%
same,activity,[4],-84.9%
COc1cc2nc(N3CCCCC3)nc(NC3CCN(C)CC3)c2cc1OC,activity,[1],1.4%
same,"activity change, negative = inhibition",[2],3.17%
same,activity,[3],-11.7%
same,activity,[4],-7.42%
same,Potency,[5],18 µM (active)
O=C(Nc1ccc2c(N3CCCCC3)ncnc2c1)c1ccccc1C(F)(F)F,activity,[1],-15.7%
same,"activity change, negative = inhibition",[2],-6.31%
same,activity,[3],-10.2%
same,activity,[4],-19.5%
CCCC1c2cccn2CCN1C(=O)Nc1cccc(Cl)c1C (stereo not drawn),activity,[1],-7.65%
same,"activity change, negative = inhibition",[2],-4.33%
same,activity,[3],-16%
same,activity,[4],-8.29%
Cc1cccc(N2CCN(C(=O)CCc3nnc4n(CC(C)C)c(=O)c5ccccc5n34)CC2)c1C,activity,[1],4.82%
same,"activity change, negative = inhibition",[2],2.51%
same,activity,[3],-69.8%
same,activity,[4],4.08%
O=C(CCc1nnc2n(Cc3ccc(Cl)cc3)c(=O)c3ccccc3n12)N1CCC(N2CCCCC2)CC1,activity,[1],-4.51%
same,"activity change, negative = inhibition",[2],-0.992%
same,activity,[3],-21.6%
same,activity,[4],0.847%
Cc1cccc(-c2nnc3n(CCc4ccccc4)c(=O)c4ccccc4n23)c1,activity,[1],-4.01%
same,Potency,[2],inactive
same,activity,[3],-11.5%
same,activity,[4],-10%
Cc1ccc([C@@H]2CN(c3cc(N4CCC(O)CC4)ncn3)C[C@H]2N(C)C)cc1,activity,[1],-2.09%
same,"activity change, negative = inhibition",[2],-0.694%
same,activity,[3],-5.73%
same,activity,[4],-0.207%
CCN(CC)CCCNC(=O)CCCc1nnc2n3nc(-c4ccccc4)nc3c3ccccc3n12,activity,[1],-3.39%
same,"activity change, negative = inhibition",[2],0%
same,activity,[3],-0.543%
same,activity,[4],-1.05%
Cc1ccc(Cn2c(=O)c3ccccc3n3c(CCC(=O)N4CCC(N5CCCCC5)CC4)nnc23)cc1,activity,[1],-6.25%
same,"activity change, negative = inhibition",[2],-4.42%
same,activity,[3],-14.2%
same,activity,[4],-2.33%
CC1CCN(CCCNC(=O)CCc2nnc3n(Cc4ccccc4)c(=O)c4ccccc4n23)CC1,activity,[1],0.801%
same,"activity change, negative = inhibition",[2],0%
same,activity,[3],-2.83%
same,activity,[4],2.06%
c1ccc(CO[C@H]2COCCN(c3nc4ccccc4o3)C2)cc1,activity,[1],1.17%
same,"activity change, negative = inhibition",[2],2.9% [at 85.7 µM]
same,activity,[3],-5.26%
same,activity,[4],-0.271%
COc1ccccc1-c1[nH]nc2ncc(C(=O)NCC3CC3)nc12,activity,[1],-33.3%
same,"activity change, negative = inhibition",[2],-13.8% [at 85.7 µM]
same,activity,[3],-16.5%
same,activity,[4],-40.5%
COc1cccc(Nc2ccnc(-c3nnc(C)n3C3CCCCC3)c2)c1,activity,[1],7.43%
same,"activity change, negative = inhibition",[2],17.8% [at 85.7 µM]
same,activity,[3],-22.9%
same,activity,[4],8.64%
Cn1c(COc2cccc(CN3CCCC3)c2Cl)nnc1C1CC(N)C1 (stereo not drawn),activity,[1],0.772%
same,"activity change, negative = inhibition",[2],-2.28%
same,activity,[3],-2.09%
same,activity,[4],-1.62%
O=C1c2ccccc2C(=O)c2cc(S(=O)(=O)NCCO)ccc21,activity,[1],-11%
same,"activity change, negative = inhibition",[2],0%
same,activity,[3],-0.735%
same,activity,[4],-29.7%
O=C(CCc1nnc2n(CCc3ccccc3)c(=O)c3ccccc3n12)N1CCC(N2CCCCC2)CC1,activity,[1],4.18%
same,"activity change, negative = inhibition",[2],0.438%
same,activity,[3],-3.96%
same,activity,[4],0%
Cc1noc(C)c1[S+](=O)([O-])N1CCn2c(nn(-c3ccc(C(F)(F)F)cc3)c2=O)C1,activity,[1],-1.02%
same,"activity change, negative = inhibition",[2],-1.81%
same,activity,[3],-3.73%
same,activity,[4],-10.3%
Cc1ccccc1Sc1ccc(/C=C2\SC(=S)NC2=O)cc1[N+](=O)[O-],activity,[1],-5.04%
same,Potency,[2],42.9 µM (active)
same,activity,[3],-72.5%
same,activity,[4],-30.1%
same,Potency,[5],inactive
CCCCN1C(=O)c2cc(C(=O)NCCc3ccccc3Cl)nn2CC1(C)C(=O)NC1CCCC1 (stereo not drawn),activity,[1],0.497%
same,"activity change, negative = inhibition",[2],0%
same,activity,[3],-0.43%
same,activity,[4],-2.62%
COc1ccc(/C=C/C(=O)O)cc1O,Potency,[6],inactive
CC(C)=C1C/C=C(\C)CC/C=C(\C)CC1=O,Potency,[6],inactive
Cn1c(Cn2ccc(C(F)(F)F)c(Oc3cc(Cl)cc(C#N)c3)c2=O)n[nH]c1=O,Potency,[6],inactive
COC(=O)c1cc(O)c(O)c(O)c1,Potency,[6],inactive
CC(=O)OC(C)(C)CCC(=O)[C@](C)(O)C1[C@H](O)C[C@@]2(C)C3CC=C4C(C[C@H](O)[C@@H](O)C4(C)C)[C@]3(C)C(=O)C[C@]12C (stereo partly drawn),Potency,[6],inactive
COc1ccc2cc1Oc1ccc(cc1)C[C@H]1c3cc(c(OC)cc3CCN1C)Oc1c(O)c(OC)cc3c1[C@H](C2)N(C)CC3,Potency,[6],inactive
COc1cc2nc(N3CCCCC3)nc(NC3CCN(Cc4ccccc4)CC3)c2cc1OC,activity,[1],11.8%
same,Potency,[2],0.968 µM (active)
same,activity,[3],-38.9%
same,activity,[4],1.57%
same,Potency,[5],16.1 µM (active)
Oc1ccc(OC2CCCCO2)cc1 (stereo not drawn),Potency,[6],14.1 µM (active)
